High-throughput results: PubChem BioAssay, The Scripps Research Institute Molecular Screening Center
An excerpt weighted towards active compounds, which were near 3.5% of everything screened.
GPR151 ag: activators of human GPR151. PathHunter beta-arrestin GPR151 cells, luminescence. 650,000 tested, 1% active. Q8TDV0. AID 1508602. activation, % at 11.2 µM; in the data active means activation above about 4.9%;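 further: 0% = median of compound wells and 100% = cells with positive control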
MITF primary: blocks human microphthalmia-associated transcription factor; AlphaScreen MITF homodimerization, bead proximity signal; 650,000 tested, 0.91% active; inhibition, % at 2.6 µM; AID 1259374; in the data active means inhibition above about 50%;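 further: 0% = vehicle wells with protein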
Target sequence (O75030 whole entry, looked up): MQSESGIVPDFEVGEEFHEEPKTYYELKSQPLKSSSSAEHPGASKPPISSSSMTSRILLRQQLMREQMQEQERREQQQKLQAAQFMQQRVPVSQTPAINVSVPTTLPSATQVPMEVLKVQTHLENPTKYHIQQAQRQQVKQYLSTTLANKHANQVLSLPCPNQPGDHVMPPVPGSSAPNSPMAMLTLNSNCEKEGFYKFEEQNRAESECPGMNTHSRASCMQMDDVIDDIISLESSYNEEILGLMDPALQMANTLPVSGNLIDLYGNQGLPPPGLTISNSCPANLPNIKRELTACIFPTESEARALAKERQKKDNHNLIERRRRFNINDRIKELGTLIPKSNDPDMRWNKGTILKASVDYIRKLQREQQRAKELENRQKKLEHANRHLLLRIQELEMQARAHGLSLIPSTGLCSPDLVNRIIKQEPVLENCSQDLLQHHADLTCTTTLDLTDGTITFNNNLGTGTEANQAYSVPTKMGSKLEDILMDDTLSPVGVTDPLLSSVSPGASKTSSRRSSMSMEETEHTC
FBW7 activator: human FBW7 E3 ligase activation, primary screen; Q969H0; AlphaScreen FBW7–phospho-cyclin E peptide binding, activator screen; normalized activity (activation), % at 26.1 µM; 650,000 tested, 0.13% active; AID 1259310; in the data active means normalized activity above about 1.9%;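 further: purified mutant Fbw7 with reduced substrate affinity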
TEAD-YAP inh: TEAD-YAP interaction inhibition. HEK-TIYL cells, TEAD-Gal4/YAP UAS-luciferase luminescence. inhibition, % at 9.12 µM. 640,000 tested, 1.4% active; in the data active means inhibition above about 32%;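 further: 0% = median of test compound wells and 100% = reference inhibitor wells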
Active calls of the source: *; ! = not confirmed by another sample.

SMILES	GPR151 ag	MITF primary	FBW7 activator	TEAD-YAP inh
COc1ccc(/C=C(/C#N)c2cccc([N+](=O)[O-])c2)c(OC)c1	-1	15	0	8
CC(=O)Oc1ccccc1/C=C1\C=C(c2ccccc2)OC1=O	0	1	0	2
N#Cc1cc(-c2ccnc(Nc3ccc(N4CCC(O)CC4)cc3)n2)cc(N2CCOCC2)c1	0	13	0	47*
COC(=O)C1=C(C)N(c2ccc(Cl)c(Cl)c2)C(=O)C1	1	-14	0	36*
CCN1CCc2c(sc(NC(C)=O)c2-c2nc3ccccc3s2)C1	0	10	0	69*
O=C(N/N=C/c1cccnc1)c1ccccc1OCc1ccccc1	0	-2	0	-1
CCN(CC)S(=O)(=O)c1cccc(C(=O)Oc2cccc(NC(=O)c3ccc(OC)cc3)c2)c1	-2	-4	0	66*
CC1CCCN(c2ncnc3c(-c4ccccc4)nsc23)C1 (configuration not stated)	1	0	0	80*
O=C(N/N=C/c1ccc(N2CCOCC2)o1)c1ccccc1	0	16	0	-32
CC(C)C(=O)NCC1CCC2(CCN(Cc3ccc(C#CC(C)(C)O)cc3)CC2)O1 (configuration not stated)	0	-5	0	51*
O=C(c1cc2c(s1)CCC2)N1CCn2c(nnc2C2CC2)C1	1	-4	0	-14
Fc1cccc(Oc2ncnc3c2cnn3-c2cccc(Cl)c2)c1	-1	-8	0	-3
COc1ccccc1C1CC(c2ccc(Cl)cc2)=NN1c1cc(Cl)ccc1Cl (configuration not stated)	0	-9	0	-1
Cc1ccc2oc(C(=O)Nc3nc4ccccc4s3)cc2n1	-3	-23	0	-33
CC(=O)NC(c1ccc(C)cc1)c1ccc2cccnc2c1O (configuration not stated)	-1	51*	-2	85*
Clc1cccc(-c2cnc3ccc(NCCc4ccccn4)nn23)c1	1	-10	0	48*
COc1ccc(C)cc1NS(=O)(=O)c1ccc(C)cc1	-1	-13	0	7
CCN(CC)S(=O)(=O)c1ccc(Cl)c(C(=O)Oc2cccc(NC(=O)c3ccc(OC)cc3)c2)c1	-2	2	0	67*
